Values joined by “and” are separate entries in the source; they are usually repeats but may differ in a detail not shown here. Identical values can stand only once. Records with an inconclusive call do not appear. Some compounds were tested as several samples or in several runs, with calls that do not always agree. Active and inactive are the calls of the source. Rule for the calls, unless noted: active = hit-call score of the fitted dose curve at least 0.9, where 1 is the maximum; inactive = score below 0.9.

Usually AC50 stands for the midpoint of the concentration-response curve, whichever way the signal moves.

A short description of experiment [1]: CCTE_Mundy_HCI_Cortical_NOG_BPCount: CCTE's Neurite Outgrowth Assay in rat cortical cells for Branch Point Count, Mundy Lab (AID 2284237).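 For AC50: branch points counted about two days after chemical exposure.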 Summed up: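 Measured 50.33 h after dosing, this morphology endpoint uses rat primary cortical cultures labelled for betaIII-tubulin. Branch points are quantified by high-content imaging, with DMSO as negative control and baseline.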

Experiment [2] in a line: CCTE_Mundy_HCI_hNP1_Casp3_7: CCTE's Caspase-Glo 3/7 Assay in human neuroprogenitor cells for Apoptosis, Mundy Lab (AID 2284240). In outline:
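Apoptosis is scored by activated caspase-3/7 luminescence in WA09-derived neural progenitor cells, measured 26.5 h after chemical dosing. Values represent gain of signal relative to DMSO vehicle.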

The nature of experiment [3]: CCTE_Mundy_HCI_hNP1_CellTiter: CCTE's Cell Titer-Glo 2 Assay in human neuroprogenitor cells for Viability, Mundy Lab (AID 2284241; active = hit-call score of the fitted dose curve at least 0.9, where 1 is the maximum;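 for AC50: a hit is a drop in ATP luminescence versus DMSO meaning reduced viability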). In outline:
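Human neural progenitor cells (hNP1, WA09-derived) were plated on poly-L-ornithine/laminin and grown 40 to 44 hours at 37 °C, 5% CO2 before chemical addition. Twenty-four hours later, ATP was measured by CellTiter-Glo luminescence; loss of signal versus DMSO indicates reduced viability.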
Background: In ATP-based viability assays light output follows the ATP content of the culture.

A short description of experiment [4]: IUF_NPC2a_radial_glia_migration_120hr: Leibniz Research Institute for Environmental Medicine (IUF) 120-hour Neural Progenitor Cell Migration Assay for Radial Glia Migration (NPC2a) (AID 2284298). Summed up:
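Hoechst-stained nuclei imaged at 120 h; algorithm maps sphere core by densest nuclei, sets migration edge at density threshold, gives radial glia migration distance (um) per well vs DMSO. hNPC spheres (0.3 mm), PDL/laminin, DMEM/F12 3:1 + 1% N2.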

Experiment [5] in a line: IUF_NPC2a_radial_glia_migration_72hr: Leibniz Research Institute for Environmental Medicine (IUF) 72-hour Neural Progenitor Cell Migration Assay for Radial Glia Migration (NPC2a) (AID 2284299). Summed up: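 Single 0.3 mm neurospheres were plated per well in N2 differentiation medium and exposed from the start of differentiation. After 72 hours, brightfield images were taken and radial glia migration from the sphere core edge was measured manually in four directions, averaged per well.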

Experiment [6] in a line: IUF_NPC2b_neuronal_migration_120hr: Leibniz Research Institute for Environmental Medicine (IUF) 120-hour Neural Progenitor Cell Migration Assay for Neuron Migration (NPC2b) (AID 2284300). In outline:
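hNPC spheres, PDL/laminin, DMEM:F12 3:1 + 1% N2, 37C/5% CO2; 7 concentrations + solvent control (DMSO ≤0.1%), 5 d exposure, half-feed day 3. Fix 120 h, TUBB3 ICC, HCI: mean neuron migration distance ÷ glia distance.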

Experiment [7] is described as follows: IUF_NPC5_oligodendrocyte_differentiation_120hr: Leibniz Research Institute for Environmental Medicine (IUF) 120-hour Oligodendrocyte Differentiation Assay (NPC5) (AID 2284304; active = hit-call score of the fitted dose curve at least 0.9, where 1 is the maximum;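 note: primary human fetal neural progenitor spheres plated to migrate and differentiate; share of O4-positive cells among Hoechst nuclei found by CNN image analysis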). Summed up: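 hNPC spheres, fetal cortex GW 16-19; PDL/laminin, DMEM:F12 3:1 + 1% N2, 37C/5% CO2; 7 concentrations + solvent control, 5 d exposure, half-change day 3. Readout: %O4+ of Hoechst+ nuclei in migration area, CNN classification; DMSO baseline.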

Regarding `CCCCSP(=O)(SCCCC)SCCCC`, the AC50 in experiment [1] is 84.4 µM (active) and 76 µM (active); in experiment [2] it was 35.8 µM (active) and 32.8 µM (active); in experiment [3], 66.9 µM (active). In addition, the molecule was called inactive in experiment [4], in experiment [5], in experiment [6] and in experiment [7].
Turning to `CCOP(=S)(OCC)OC(Cl)C(Cl)(Cl)Cl` (stereo unspecified), the AC50 in experiment [1] is 50 µM (active) and 28.7 µM (active); in experiment [2] it was 50.5 µM (active); in experiment [3], 78.1 µM (active) and 88.7 µM (active); in experiment [4] it was 22.8 µM (active). For the same molecule, the call in experiment [2], in experiment [5], in experiment [6] and in experiment [7] was inactive.
For the molecule `COP(=O)(OC)OC(Br)C(Cl)(Cl)Br` (stereo unspecified), the AC50 in experiment [1] is 30.4 µM (active) and 22.1 µM (active); in experiment [2] it was 11.9 µM (active); in experiment [3], 17.8 µM (active) and 85 µM (active); in experiment [4], 35.4 µM (active); in experiment [5] it was 39 µM (active); in experiment [6], 38.1 µM (active). Moreover, in experiment [2], the result was inactive.
In the case of `CCCSP(=O)(OCC)Oc1ccc(Br)cc1Cl` (stereo unspecified), the molecule was called inactive in experiment [1], in experiment [2] and in experiment [3].
`CSC1=N[C@@](C)(c2ccccc2)C(=O)N1Nc1ccccc1`: the result in experiment [1], in experiment [2], in experiment [3], in experiment [4], in experiment [5] and in experiment [6] was inactive.
On to `CCOP(=S)(OCC)Oc1ccc2c(C)c(Cl)c(=O)oc2c1`, for which the figures for the AC50 in experiment [1], in experiment [2] and in experiment [3] were 86.4 µM (active), 73.8 µM (active) and 38.6 µM (active), respectively.
`CCOP(=S)(OCC)SCCSCC`: the molecule was classed as inactive in experiment [1], in experiment [2], in experiment [4], in experiment [5] and in experiment [6].
As for `CCCSP(=O)(OCC)SCCC`, the molecule was called inactive in experiment [1], in experiment [2], in experiment [3], in experiment [4], in experiment [5] and in experiment [6]. Further, in experiment [7], the molecule was called inactive.

Source of the values: PubChem BioAssay (EPA / NIEHS).
